The record followed here is ChEMBL document CHEMBL1961873, “Compounds: GSK PKIS; Assays: Nanosyn kinase panel” (2012).

Assay [1] concerns the target Rho-associated protein kinase 1 (Homo sapiens) (UniProt Q13464). As to conditions: at 1 µM.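 Further: reported values are mean percent inhibition of ROCK1.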
The target of assay [2] is Rho-associated protein kinase 2 (Homo sapiens) (UniProt O75116). The following applies: at 0.1 µM.
Assay [3] shares this target. As to conditions: at 1 µM.
The target in assay [4] is Ribosomal protein S6 kinase alpha-1 (Homo sapiens) (UniProt Q15418). The following applies: at 0.1 µM.
The target is the same in assay [5]. As to conditions: at 1 µM.
The target in assay [6] is Ribosomal protein S6 kinase alpha-3 (Homo sapiens) (UniProt P51812). As to conditions: at 0.1 µM.
The target is the same in assay [7]. As to conditions: at 1 µM.
The target of assay [8] is Ribosomal protein S6 kinase alpha-2 (Homo sapiens) (UniProt Q15349). The following applies: at 0.1 µM.
Assay [9] has the same target. As to conditions: at 1 µM.
Assay [10] deals with Ribosomal protein S6 kinase alpha-6 (Homo sapiens) (UniProt Q9UK32). As to conditions: at 0.1 µM.
Assay [11] has the same target. The following applies: at 1 µM.
For assay [12], the target named is T1, Serine/threonine-protein kinase Sgk1 (Homo sapiens) (UniProt O00141).
T1 sequence (whole entry): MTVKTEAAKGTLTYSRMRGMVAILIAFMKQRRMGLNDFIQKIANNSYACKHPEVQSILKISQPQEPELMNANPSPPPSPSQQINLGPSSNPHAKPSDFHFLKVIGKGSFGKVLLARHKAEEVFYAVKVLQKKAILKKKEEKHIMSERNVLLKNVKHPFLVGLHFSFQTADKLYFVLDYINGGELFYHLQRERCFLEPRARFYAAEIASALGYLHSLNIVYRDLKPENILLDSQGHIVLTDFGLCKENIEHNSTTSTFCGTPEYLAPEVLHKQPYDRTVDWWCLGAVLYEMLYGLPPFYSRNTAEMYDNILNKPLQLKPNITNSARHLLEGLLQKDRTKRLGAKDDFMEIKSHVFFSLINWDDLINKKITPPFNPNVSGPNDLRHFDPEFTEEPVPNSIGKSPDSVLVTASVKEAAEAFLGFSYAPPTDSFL
As to conditions: at 0.1 µM.

In assay [13] the target is T1, Serine/threonine-protein kinase Sgk1 (Homo sapiens). As to conditions: at 1 µM.
Assay [14] has as its target T2, Serine/threonine-protein kinase Sgk2 (Homo sapiens) (UniProt Q9HBY8).
T2 sequence (whole entry): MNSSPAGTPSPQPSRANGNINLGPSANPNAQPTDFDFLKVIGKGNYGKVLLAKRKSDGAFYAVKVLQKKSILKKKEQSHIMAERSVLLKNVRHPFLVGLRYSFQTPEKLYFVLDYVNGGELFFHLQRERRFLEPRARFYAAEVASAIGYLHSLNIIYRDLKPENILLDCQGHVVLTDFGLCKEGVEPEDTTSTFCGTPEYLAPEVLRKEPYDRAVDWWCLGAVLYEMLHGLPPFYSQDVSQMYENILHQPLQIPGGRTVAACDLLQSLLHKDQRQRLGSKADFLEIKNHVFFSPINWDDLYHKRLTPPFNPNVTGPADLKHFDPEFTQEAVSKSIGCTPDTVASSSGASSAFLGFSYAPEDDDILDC
As to conditions: at 0.1 µM.

Assay [15] deals with T2, Serine/threonine-protein kinase Sgk2 (Homo sapiens). As to conditions: at 1 µM.
Assay [16] addresses T3, Serine/threonine-protein kinase Sgk3 (Homo sapiens) (UniProt Q96BR1).
T3 sequence (whole entry): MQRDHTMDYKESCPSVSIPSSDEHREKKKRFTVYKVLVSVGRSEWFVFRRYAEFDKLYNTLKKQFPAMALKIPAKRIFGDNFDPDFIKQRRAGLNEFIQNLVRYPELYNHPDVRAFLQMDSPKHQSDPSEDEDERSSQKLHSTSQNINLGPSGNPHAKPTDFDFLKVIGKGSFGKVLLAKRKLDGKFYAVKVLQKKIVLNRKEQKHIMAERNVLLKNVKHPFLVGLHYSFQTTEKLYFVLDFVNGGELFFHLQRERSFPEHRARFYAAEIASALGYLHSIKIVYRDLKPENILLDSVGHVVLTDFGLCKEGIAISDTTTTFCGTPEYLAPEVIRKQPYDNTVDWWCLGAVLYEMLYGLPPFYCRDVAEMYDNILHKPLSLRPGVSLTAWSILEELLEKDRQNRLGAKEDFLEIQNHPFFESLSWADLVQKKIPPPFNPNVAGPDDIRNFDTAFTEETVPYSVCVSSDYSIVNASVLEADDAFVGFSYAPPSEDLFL
As to conditions: at 0.1 µM.

In assay [17] the target is T3, Serine/threonine-protein kinase Sgk3 (Homo sapiens). As to conditions: at 1 µM.
Assay [18] has as its target 5'-AMP-activated protein kinase catalytic subunit alpha-1 (Homo sapiens) (UniProt Q13131). As to conditions: at 0.1 µM.
Assay [19] has the same target. As to conditions: at 1 µM.
Assay [20] deals with 5'-AMP-activated protein kinase catalytic subunit alpha-2 (Homo sapiens) (UniProt P54646). As to conditions: at 0.1 µM.
Sequence of 5'-AMP-activated protein kinase catalytic subunit alpha-2 (Homo sapiens) (P54646 whole entry, looked up): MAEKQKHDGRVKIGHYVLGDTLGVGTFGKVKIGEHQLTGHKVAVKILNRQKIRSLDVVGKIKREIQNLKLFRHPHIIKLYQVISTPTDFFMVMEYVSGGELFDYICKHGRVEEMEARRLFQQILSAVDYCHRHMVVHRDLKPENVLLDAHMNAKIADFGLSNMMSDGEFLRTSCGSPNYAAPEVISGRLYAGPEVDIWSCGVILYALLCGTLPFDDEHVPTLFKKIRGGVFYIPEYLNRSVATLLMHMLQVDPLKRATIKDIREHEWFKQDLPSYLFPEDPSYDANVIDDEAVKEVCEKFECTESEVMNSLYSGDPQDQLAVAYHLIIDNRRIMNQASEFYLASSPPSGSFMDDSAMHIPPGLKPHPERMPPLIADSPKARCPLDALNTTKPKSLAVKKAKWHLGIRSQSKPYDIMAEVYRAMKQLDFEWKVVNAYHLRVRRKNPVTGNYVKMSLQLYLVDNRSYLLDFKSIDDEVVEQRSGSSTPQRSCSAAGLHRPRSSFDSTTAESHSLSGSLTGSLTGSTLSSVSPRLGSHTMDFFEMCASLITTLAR

Sequence of 5'-AMP-activated protein kinase catalytic subunit alpha-1 (Homo sapiens) (Q13131 whole entry, looked up): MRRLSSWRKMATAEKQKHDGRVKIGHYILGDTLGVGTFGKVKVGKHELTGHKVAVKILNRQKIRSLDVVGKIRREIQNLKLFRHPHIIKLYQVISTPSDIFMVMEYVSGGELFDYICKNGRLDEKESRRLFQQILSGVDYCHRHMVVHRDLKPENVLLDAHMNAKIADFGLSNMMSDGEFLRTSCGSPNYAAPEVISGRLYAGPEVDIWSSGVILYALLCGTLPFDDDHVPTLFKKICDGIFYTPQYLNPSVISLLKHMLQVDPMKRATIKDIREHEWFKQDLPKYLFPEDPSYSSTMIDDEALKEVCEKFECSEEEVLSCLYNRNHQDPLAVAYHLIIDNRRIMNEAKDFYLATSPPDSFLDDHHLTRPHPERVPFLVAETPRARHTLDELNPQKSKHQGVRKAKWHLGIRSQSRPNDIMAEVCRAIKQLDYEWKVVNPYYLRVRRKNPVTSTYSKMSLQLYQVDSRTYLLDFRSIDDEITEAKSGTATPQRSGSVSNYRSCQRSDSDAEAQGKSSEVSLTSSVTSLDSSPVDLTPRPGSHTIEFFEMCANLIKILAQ
Sequence of Rho-associated protein kinase 2 (Homo sapiens) (O75116 whole entry, looked up): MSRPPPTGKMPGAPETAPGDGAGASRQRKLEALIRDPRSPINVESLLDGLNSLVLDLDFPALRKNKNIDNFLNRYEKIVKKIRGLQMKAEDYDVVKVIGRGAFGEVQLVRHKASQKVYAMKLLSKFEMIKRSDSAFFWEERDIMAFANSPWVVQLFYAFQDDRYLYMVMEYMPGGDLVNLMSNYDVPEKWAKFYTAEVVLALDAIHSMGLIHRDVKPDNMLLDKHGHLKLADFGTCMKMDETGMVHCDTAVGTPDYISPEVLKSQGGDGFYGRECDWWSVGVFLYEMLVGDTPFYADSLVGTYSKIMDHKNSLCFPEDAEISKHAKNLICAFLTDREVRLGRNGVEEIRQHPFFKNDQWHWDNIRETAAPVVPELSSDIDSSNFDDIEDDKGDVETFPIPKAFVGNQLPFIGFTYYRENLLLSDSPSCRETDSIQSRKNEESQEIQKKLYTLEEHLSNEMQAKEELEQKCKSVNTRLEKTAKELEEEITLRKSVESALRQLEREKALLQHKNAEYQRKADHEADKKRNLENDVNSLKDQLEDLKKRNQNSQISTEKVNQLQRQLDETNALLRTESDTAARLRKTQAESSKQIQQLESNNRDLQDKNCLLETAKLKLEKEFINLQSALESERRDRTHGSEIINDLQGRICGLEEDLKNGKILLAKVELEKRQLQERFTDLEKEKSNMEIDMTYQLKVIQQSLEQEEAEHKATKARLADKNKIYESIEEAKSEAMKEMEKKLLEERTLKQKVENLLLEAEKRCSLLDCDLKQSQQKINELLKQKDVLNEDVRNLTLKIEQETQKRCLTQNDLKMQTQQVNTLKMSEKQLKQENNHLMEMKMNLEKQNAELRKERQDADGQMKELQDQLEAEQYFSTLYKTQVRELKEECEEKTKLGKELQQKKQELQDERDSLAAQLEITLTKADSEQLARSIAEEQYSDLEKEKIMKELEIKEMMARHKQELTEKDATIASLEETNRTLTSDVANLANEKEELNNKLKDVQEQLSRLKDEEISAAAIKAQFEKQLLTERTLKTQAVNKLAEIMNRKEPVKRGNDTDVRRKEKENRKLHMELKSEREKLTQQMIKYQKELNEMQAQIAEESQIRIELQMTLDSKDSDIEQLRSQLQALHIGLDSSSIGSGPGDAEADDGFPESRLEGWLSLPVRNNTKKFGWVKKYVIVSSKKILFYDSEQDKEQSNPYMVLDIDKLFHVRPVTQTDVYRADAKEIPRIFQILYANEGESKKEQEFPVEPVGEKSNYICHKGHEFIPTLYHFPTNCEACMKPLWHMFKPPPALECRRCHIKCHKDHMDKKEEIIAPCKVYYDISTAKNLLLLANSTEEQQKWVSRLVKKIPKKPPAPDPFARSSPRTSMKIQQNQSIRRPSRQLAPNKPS
Sequence of Ribosomal protein S6 kinase alpha-3 (Homo sapiens) (P51812 whole entry): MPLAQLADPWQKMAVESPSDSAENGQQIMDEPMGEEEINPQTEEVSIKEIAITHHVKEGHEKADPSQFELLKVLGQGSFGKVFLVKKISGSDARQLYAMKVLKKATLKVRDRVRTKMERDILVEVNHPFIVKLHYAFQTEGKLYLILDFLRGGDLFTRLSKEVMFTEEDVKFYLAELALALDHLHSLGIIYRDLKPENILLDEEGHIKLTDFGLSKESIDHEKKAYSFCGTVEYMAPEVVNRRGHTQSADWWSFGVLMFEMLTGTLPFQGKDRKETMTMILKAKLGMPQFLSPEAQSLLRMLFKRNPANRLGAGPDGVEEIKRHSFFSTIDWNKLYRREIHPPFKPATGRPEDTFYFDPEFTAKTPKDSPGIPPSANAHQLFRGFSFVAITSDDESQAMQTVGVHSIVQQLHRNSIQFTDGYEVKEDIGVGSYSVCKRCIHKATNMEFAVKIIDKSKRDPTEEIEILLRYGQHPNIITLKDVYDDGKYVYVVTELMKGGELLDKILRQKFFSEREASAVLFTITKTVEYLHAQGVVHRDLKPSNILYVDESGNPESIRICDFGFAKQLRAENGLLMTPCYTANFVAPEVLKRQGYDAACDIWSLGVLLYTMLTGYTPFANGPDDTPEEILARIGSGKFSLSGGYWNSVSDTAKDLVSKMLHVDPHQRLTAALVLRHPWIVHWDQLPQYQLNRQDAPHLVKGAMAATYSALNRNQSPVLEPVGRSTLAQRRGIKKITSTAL
Sequence of Ribosomal protein S6 kinase alpha-1 (Homo sapiens) (Q15418 whole entry): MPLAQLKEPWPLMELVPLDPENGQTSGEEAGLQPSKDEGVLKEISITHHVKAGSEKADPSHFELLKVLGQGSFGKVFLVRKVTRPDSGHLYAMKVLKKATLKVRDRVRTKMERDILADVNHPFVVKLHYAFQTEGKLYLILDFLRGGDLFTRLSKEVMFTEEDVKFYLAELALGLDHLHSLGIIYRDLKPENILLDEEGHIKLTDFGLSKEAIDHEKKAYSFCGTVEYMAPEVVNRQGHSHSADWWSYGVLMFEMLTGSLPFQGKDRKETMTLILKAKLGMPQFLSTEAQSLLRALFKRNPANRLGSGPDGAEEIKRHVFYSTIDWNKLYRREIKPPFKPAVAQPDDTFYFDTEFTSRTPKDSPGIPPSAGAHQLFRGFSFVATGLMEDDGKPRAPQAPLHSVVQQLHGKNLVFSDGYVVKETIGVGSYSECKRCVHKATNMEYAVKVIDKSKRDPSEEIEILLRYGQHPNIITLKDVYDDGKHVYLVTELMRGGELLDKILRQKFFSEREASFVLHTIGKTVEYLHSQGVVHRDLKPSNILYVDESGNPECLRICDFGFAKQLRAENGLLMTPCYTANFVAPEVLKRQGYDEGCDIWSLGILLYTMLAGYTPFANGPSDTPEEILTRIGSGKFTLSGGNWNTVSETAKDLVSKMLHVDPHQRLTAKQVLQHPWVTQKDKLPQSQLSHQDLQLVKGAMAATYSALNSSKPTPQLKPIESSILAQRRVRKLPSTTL
Sequence of Ribosomal protein S6 kinase alpha-2 (Homo sapiens) (Q15349 whole entry): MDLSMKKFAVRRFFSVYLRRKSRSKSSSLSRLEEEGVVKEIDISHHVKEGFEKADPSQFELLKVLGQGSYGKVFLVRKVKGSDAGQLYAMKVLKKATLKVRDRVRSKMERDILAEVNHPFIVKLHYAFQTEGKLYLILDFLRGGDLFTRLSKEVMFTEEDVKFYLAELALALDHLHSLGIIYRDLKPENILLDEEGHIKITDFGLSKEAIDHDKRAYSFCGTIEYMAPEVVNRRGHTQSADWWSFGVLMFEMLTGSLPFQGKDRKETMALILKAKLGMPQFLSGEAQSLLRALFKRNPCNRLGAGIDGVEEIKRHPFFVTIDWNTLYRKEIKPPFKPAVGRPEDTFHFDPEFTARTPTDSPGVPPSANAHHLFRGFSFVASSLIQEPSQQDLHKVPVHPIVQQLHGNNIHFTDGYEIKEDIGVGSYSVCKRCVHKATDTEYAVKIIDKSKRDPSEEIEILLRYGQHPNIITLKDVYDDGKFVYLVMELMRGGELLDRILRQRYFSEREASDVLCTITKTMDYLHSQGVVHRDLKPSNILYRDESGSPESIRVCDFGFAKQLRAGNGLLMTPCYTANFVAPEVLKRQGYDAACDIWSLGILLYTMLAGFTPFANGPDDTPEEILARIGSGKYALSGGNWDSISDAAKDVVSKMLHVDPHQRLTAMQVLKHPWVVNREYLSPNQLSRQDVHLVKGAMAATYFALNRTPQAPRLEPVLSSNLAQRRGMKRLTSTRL

As to `COc1cc(C)c(NC(=O)CN(C)C)cc1Nc1nc(Nc2cccc(F)c2C(N)=O)c2cc[nH]c2n1`, the inhibition in [1] came to 11.4%; in [2] it was 1.26%; in assay [3], 7.68%; in assay [4], 9.42%; in [5] it was 40.7%; in assay [6], 4.6%. Besides, the inhibition in [7] was determined as 23.1%; in [8], 1.22%; in assay [9], 11.5%; in assay [10] it was 3.59%; in assay [11], 23.1%; in assay [12] it was 1.87%. For the same compound, the inhibition is -1.3% in assay [13]; 1.44% in [14]; 0.65% in [15]; 0.69% in assay [16]; 0.16% in assay [17]; 1.03% in [18]. In addition, the inhibition in assay [19] is 0.78%; in assay [20], 1.06%.

Regarding `CCn1c(-c2nonc2N)nc2c(C#CC(C)(C)O)nc(CN3CCCC3)cc21`, the inhibition in assay [1] amounted to 0.94%; in assay [2], 0.14%; in assay [3] it was 1.51%; in assay [4], 2.05%; in assay [5] it was 1.13%; in assay [6], 1.08%. The inhibition in [7] is 2.37%; in assay [8], -0.08%; in assay [9] it was 0.59%; in assay [10], 0.28%; in assay [11] it was 0.64%; in assay [12], -0.45%. The inhibition is 0.58% in assay [13]; 0.87% in assay [14]; -0.61% in assay [15]; 0.78% in [16]; 0.63% in [17]; 2.98% in [18]. For the same compound, the inhibition in assay [19] was 3.34%; in [20], 2.04%.

`Nc1ncnc2occ(-c3ccc(NC(=O)Nc4cccc(C(F)(F)F)c4)cc3)c12`: the inhibition in assay [1] is 19%; in assay [2] it was 11.1%; in assay [3] it was 46.9%; in assay [4], 4.59%; in [5], 33.8%; in [6] it was 2.15%. In addition, the inhibition was 26.1% in [7]; 7.44% in assay [8]; 52.9% in assay [9]; -0.29% in assay [10]; 9.85% in [11]; 4.14% in [12]. The inhibition turned out to be 3.96% in [13]; 3.57% in assay [14]; 4.73% in assay [15]; 6.15% in assay [16]; 2.94% in assay [17]; 1.82% in assay [18]. Also, the values for the inhibition in assay [19] and in [20] were 5.16% and 2.97%, respectively.

For `Cc1nnc(-c2ccc(C)c(-c3ccc(C(=O)Nc4cccc(C#N)c4)cc3)c2)o1`, the inhibition in assay [1] is 0.62%; in [2], -0.03%; in [3], 3.81%; in assay [4], 1.66%; in assay [5], 3.77%; in [6] it was 1.23%. The inhibition came out at 2.97% in assay [7]; 0.46% in assay [8]; 2.89% in assay [9]; 0% in assay [10]; 1.23% in assay [11]; 0.29% in assay [12]. In addition, the inhibition in assay [13] was 4.49%; in [14], -1.98%; in assay [15] it was 0.76%; in [16], 1.01%; in assay [17], 3.55%; in assay [18], 2.8%. Also, the inhibition in assay [19] was 2.03%; in [20] it was -0.06%.

`CCCN1CCC=C(c2ccc(Nc3nc(Nc4ccccc4C(N)=O)c4cc[nH]c4n3)c(C)c2)C1`: the inhibition in [1] stood at 8.96%; in [2] it was 2.53%; in assay [3] it was 12.8%; in assay [4], 19.8%; in assay [5], 54.6%; in [6], 9.39%. Besides, the inhibition in assay [7] is 39.4%; in assay [8], 3.72%; in [9], 19.2%; in assay [10], 11.7%; in assay [11], 38.9%; in [12], 1.16%. Moreover, the inhibition in assay [13] came out at 5.7%; in assay [14] it was 1.55%; in assay [15], 1.12%; in assay [16], 2.67%; in assay [17], 2.94%; in assay [18] it was 4.78%. Also, the inhibition in assay [19] is 29.5%; in assay [20], 8.68%.

On to `Fc1cccc(COc2ccc(Nc3ncnc4sc(-c5cccs5)cc34)cc2Cl)c1`, for which the inhibition in [1] was 2.28%; in assay [2] it was 0.99%; in assay [3] it was 1.7%; in assay [4], -0.29%; in assay [5], -0.48%; in assay [6], -1.22%. The inhibition in assay [7] is -0.28%; in assay [8], 0.38%; in assay [9], 1.25%; in [10], -0.01%; in assay [11], 0.4%; in [12], 1.05%. For the same compound, the inhibition in [13] is 0.86%; in [14], 0.37%; in [15] it was 0.66%; in assay [16] it was 0.04%; in assay [17] it was -0.58%; in [18], 0.51%. Moreover, the inhibition in [19] is 0.48%; in [20] it was 2.89%.

`COC(=O)Nc1nc2cc(Oc3cccc(NC(=O)Nc4cc(C(F)(F)F)ccc4F)c3)ccc2[nH]1`: the inhibition in assay [1] was 0.94%; in [2] it was -1.5%; in [3], -0.89%; in assay [4], 0.53%; in [5] it was 0.21%; in assay [6] it was 0.36%. The inhibition in assay [7] was 1.19%; in assay [8] it was -0.64%; in [9] it was 2%; in [10], -0.63%; in assay [11], 1.04%; in assay [12], 0.32%. The inhibition in assay [13] is 0.41%; in [14] it was -2.66%; in assay [15] it was -3.24%; in assay [16] it was -0.34%; in assay [17], -0.49%; in assay [18], 1.64%. Further, the inhibition in [19] was 0.51%; in assay [20], 0.44%.

As usually defined, the inhibition is the change of the read-out against control, counted positive when it falls.
